Bioassay records (PubChem BioAssay)
Compounds with a hit are over-represented: about 2% of the library has one in this group of screens.
Shn3 inh set2 = reduces Shn3 3'UTR luciferase signal in osteoblasts | Clone20 osteoblast Shn3 3'UTR firefly luciferase, 24 h | inhibition, % at 12.5 µM | actives 0.52% (n = 360,000) | AID 588674;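 active = mean inhibition of at least 75% with every replicate also reaching 75%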;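 note: 0% = median of neutral control wells and 100% = pilot-screen positive control compound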
Beta apoptosis = blocks beta cell apoptosis; INS-1E cytokine-induced death, ATP luminescence, 48 h; percent of positive-control rescue, neutral wells zero; protection from apoptosis, % (no concentration beside the values); actives 0.8% (n = 300,000); AID 435005;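 active = Every replicate reaches about 75%, or at least half do and their mean reaches it too, limit read from the data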;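 note: 0% = cytokine-treated negative control wells and 100% = positive control rescue; higher means more ATP so stronger rescue from cytokine killing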
Calb FLC = C. albicans growth modulation with fluconazole; C. albicans CaCi-2 (fluconazole-resistant clinical isolate) + fluconazole, Alamar Blue growth, 48 h; growth inhibition, % (concentration not given with the values); actives 0.57% (n = 300,000);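 active = growth inhibition above about 58% in most replicates, limit read from the data, passing the limit was not always enough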;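 note: all wells also contain fluconazole at 8 µg/ml as a sub-toxic cotreatment; 0% = median of DMSO wells and 100% = median of geldanamycin control wells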
697 NFkB inh = inhibitors of the PMA/ionomycin-induced NF-kB reporter in 697 B cells; 697 B-cell NF-kB luciferase reporter, 16 h; inhibition, % at 4 µM; actives 0.33% (n = 330,000); AID 435022; in the data active = inhibition above about 35%
Jurkat NFkB inh = lowers PMA/ionomycin-induced NF-kB signal in Jurkat cells; actives 0.53% (n = 330,000); PMA/ionomycin-induced NF-kB luciferase reporter, luminescence; inhibition, % at 4 µM; in the data active = inhibition above about 50%
Jurkat NFkB conf = lowers PMA/ionomycin-induced NF-kB signal in Jurkat cells; shares compounds with Jurkat NFkB inh; Jurkat NF-kB luciferase, 16 h; inhibition, % at 4 µM; actives 27% (n = 2,700);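 active = inhibition reaching about 45% at 4 µM in either replicate, limit read from the data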;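 note: plate controls were PMA/ionomycin stimulated DMSO wells for no effect and unstimulated DMSO wells for full effect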
The depositor's hits bear a star.

Results for COc1ccc(OC)c2c1C(=O)C(Cl)=C(Cl)C2=O ?
Beta apoptosis: 114*; Calb FLC: -3; 697 NFkB inh: -111; Jurkat NFkB inh: 60*; Jurkat NFkB conf: 68*

What do the screens show for `Cc1ccc(N/C=C(/C#N)c2ccsc2)cc1C`?
Shn3 inh set2: -93; Beta apoptosis: 9; Calb FLC: 6; 697 NFkB inh: -161; Jurkat NFkB inh: -172; Jurkat NFkB conf: -48

What do the screens show for `CC1=C(C(=O)Nc2cccc(F)c2)C(c2ccsc2)C2=C(CC(C)(C)CC2=O)N1` (stereo unspecified)?
Shn3 inh set2: -26; Beta apoptosis: 11; Calb FLC: 3; 697 NFkB inh: -33; Jurkat NFkB inh: 50*; Jurkat NFkB conf: 7

What do the screens show for `S=C(NCc1ccccc1)Nc1cccc2cnccc12`?
Shn3 inh set2: 75; Beta apoptosis: 33; Calb FLC: 19; 697 NFkB inh: -15; Jurkat NFkB inh: 18

How did CSc1ccccc1NC(=O)CSCc1ccc(C)cc1 do in these assays?
Shn3 inh set2: -3; Beta apoptosis: -7; Calb FLC: 1; 697 NFkB inh: -8; Jurkat NFkB inh: 19

What do the screens show for `O=C(Nc1ccncc1)c1cc(S(=O)(=O)N2CCOCC2)ccc1Cl`?
Shn3 inh set2: -4; Beta apoptosis: -1; Calb FLC: -10; 697 NFkB inh: -4; Jurkat NFkB inh: 17

What do the screens show for `CCCOCc1ccc(O)c2ncccc12`?
Shn3 inh set2: 57; Beta apoptosis: 107*; Calb FLC: 90*; 697 NFkB inh: -12; Jurkat NFkB inh: -12

What do the screens show for `COc1ccc2cc3cc(C(=O)N4CCCCC4C)oc3nc2c1` (stereo unspecified)?
Shn3 inh set2: -67; Beta apoptosis: 3; Calb FLC: 1; 697 NFkB inh: -234; Jurkat NFkB inh: -156; Jurkat NFkB conf: -125

How did CN(Cc1cccnc1)C(=O)c1cc(COc2ccc3c(c2)CCCC3)on1 do in these assays?
Shn3 inh set2: 46; Beta apoptosis: 24; Calb FLC: 0; 697 NFkB inh: -119; Jurkat NFkB inh: -70

Results for Cc1cc(OCC(=O)N[C@@H](CSCc2ccccc2)C(=O)O)c2c(C)c(C)c(=O)oc2c1 ?
Shn3 inh set2: -3; Beta apoptosis: 0; Calb FLC: 3; 697 NFkB inh: 8; Jurkat NFkB inh: -4

Results for O=c1ccc(-c2ccccc2)nn1Cc1ccc(F)cc1Cl ?
Shn3 inh set2: 3; Beta apoptosis: -20; Calb FLC: 2; 697 NFkB inh: -3; Jurkat NFkB inh: 18

How did C#CCOCCOCCOCCNc1nc(N2CCN(C(=O)CCCCCCCCCCNC(=O)[C@H](CCCCN)n3cc(CCO)nn3)CC2)nc(N2CCN(C(=O)CCCCCCCCCCNC(=O)[C@@H]([C@H](C)O)n3cc(C)nn3)CC2)n1 do in these assays?
Shn3 inh set2: 10; Beta apoptosis: -5; 697 NFkB inh: 0; Jurkat NFkB inh: 1

Results for Cc1cncc(NCc2ccc3c(c2)OCO3)n1 ?
Shn3 inh set2: -26

Results for CCN1CCN(Cc2ccc(NC(=O)c3ccc(C)c(NC(=O)C(=O)c4c[nH]c5ccccc45)c3)cc2C(F)(F)F)CC1 ?
Shn3 inh set2: inconclusive; Beta apoptosis: 110*; Calb FLC: 66; 697 NFkB inh: 0; Jurkat NFkB inh: 95*; Jurkat NFkB conf: 24

How did NC(=O)CC(NC(=O)c1ccc(Br)cc1)c1ccc(N2CCCCCC2)c([N+](=O)[O-])c1 (stereo unspecified) do in these assays?
Shn3 inh set2: 89*; Beta apoptosis: 2; Calb FLC: -14; 697 NFkB inh: 0; Jurkat NFkB inh: 54*; Jurkat NFkB conf: 47

How did CC1=C([N+](=O)[O-])C(c2cccc(Br)c2)C2=C(N1)c1ccccc1C2=O (stereo unspecified) do in these assays?
Shn3 inh set2: 13; Beta apoptosis: 37; Calb FLC: 36; 697 NFkB inh: -14; Jurkat NFkB inh: 54*; Jurkat NFkB conf: 20

What do the screens show for `O=C(N/N=C/c1cccs1)c1cncc(Br)c1`?
Shn3 inh set2: -2; Beta apoptosis: -10; Calb FLC: -7; 697 NFkB inh: 9; Jurkat NFkB inh: 5

How did CN(C)c1ccc(N/C=C/C(=O)c2ccccc2)cc1 do in these assays?
Shn3 inh set2: 13; Beta apoptosis: 6; Calb FLC: 0; 697 NFkB inh: -100; Jurkat NFkB inh: -171; Jurkat NFkB conf: -49

What do the screens show for `CC(C)(C)N(Cc1ccccc1)C(=O)COC(=O)CSc1ccc([N+](=O)[O-])cc1`?
Shn3 inh set2: -15; Beta apoptosis: -6; Calb FLC: -3; 697 NFkB inh: 24; Jurkat NFkB inh: 1

Results for COC(=O)Cc1ccc2sc(-c3ccccc3)nc2c1 ?
Shn3 inh set2: -12; Beta apoptosis: 4; Calb FLC: 1; 697 NFkB inh: -93; Jurkat NFkB inh: -156; Jurkat NFkB conf: -99

Results for Oc1cccc(/C=N/N=C/c2cccc(O)c2O)c1O ?
Shn3 inh set2: -61; Calb FLC: 6; 697 NFkB inh: -191; Jurkat NFkB inh: 81*; Jurkat NFkB conf: -21

Results for Cc1cc(C(=O)O)cc(S(=O)(=O)Nc2ccccc2C(=O)NC2CC2)c1C ?
Shn3 inh set2: -17; 697 NFkB inh: 14; Jurkat NFkB inh: 9

Results for O=C(N/N=C\c1c(O)ccc2ccccc12)c1ccc(S(=O)(=O)N2CCCCC2)cc1 ?
Shn3 inh set2: 89*; Beta apoptosis: 97*; Calb FLC: inconclusive; 697 NFkB inh: -21; Jurkat NFkB inh: 55*; Jurkat NFkB conf: 73*

Results for CCC(=O)NC(c1cccs1)c1cc([N+](=O)[O-])c2cccnc2c1OC (stereo unspecified) ?
Shn3 inh set2: -2

How did CCCCCN(C(=O)CCC(=O)OCCOc1ccc(OCC)cc1)c1c(N)n(CCCC)c(=O)[nH]c1=O do in these assays?
Shn3 inh set2: 4; Beta apoptosis: -2; Calb FLC: 1; 697 NFkB inh: 32; Jurkat NFkB inh: -1

What do the screens show for `CCN(CC)c1ccc2c(c1)OC(N)=C(C#N)C2c1cccnc1` (stereo unspecified)?
Shn3 inh set2: 9; Beta apoptosis: 3; Calb FLC: -3; 697 NFkB inh: 31; Jurkat NFkB inh: 56*; Jurkat NFkB conf: 6

How did Cc1c(CCOC(=O)CC23CC4CC(CC(C4)C2)C3)sc[n+]1CC(=O)c1ccccc1 do in these assays?
Shn3 inh set2: 11; Beta apoptosis: 26; Calb FLC: 56; 697 NFkB inh: -48; Jurkat NFkB inh: -13

What do the screens show for `N#Cc1ccc(COC(=O)CCc2c[nH]c3ccccc23)cc1`?
Shn3 inh set2: 3; Beta apoptosis: -5; Calb FLC: 4; 697 NFkB inh: 13; Jurkat NFkB inh: 5

How did O=C(Nc1ccc(Cl)c(Cl)c1)Nc1nnc(CSc2ccccc2)s1 do in these assays?
Shn3 inh set2: 58; Beta apoptosis: 100*; Calb FLC: 4; 697 NFkB inh: -45; Jurkat NFkB inh: 23
